The record followed here is PubChem BioAssay (NCI).

The panel holds about 83,000 compounds, 20% with a hit somewhere; the sample as a whole holds those more often.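 Each cell line was grown in a 96-well plate and treated with one concentration of compound for 48 hours. Values below 10 were considered active.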 A number with no mark means an inactive call.

In one assay the test system is HCT-15 colon. As to the kind of experiment: NCI-60 one-dose screen, 48 h (100 = growth as untreated, 0 = no growth, -100 = all killed). Particulars: 10 µM unless noted.
Take `Nc1nc(Cl)cc(Cl)n1`: the growth was 102%.

Turning to `CCCCCCCCCCCCCCCCOc1ccccc1NC(=O)CC(C)=O`, the growth was 113%.

As to `Cc1cc(Cc2ccccc2)c(O)c(Cc2ccccc2)c1`, the growth was 89.8%.

For the compound `Nc1cc(N)ncn1`, the growth is 102%.

On to `CC(C)(C)NCCC(O)c1cc(C(F)(F)F)nc2c(C(F)(F)F)cccc12` (centres undefined), for which the growth is 79.2%.

On to `C=C(OC(C)=O)c1ccccc1`, for which the growth was 114%.

`O=Cc1c(O)c2ccccc2[nH]c1=O`: the growth was 95.2%.

As to `CN=S(=O)(OCCCCCOS(=O)(=NC)c1ccc(C)cc1)c1ccc(C)cc1` (centres undefined), the growth is 108%.

For `CCOC(=O)c1c(C)[nH]c(C)c1C=O`, the growth was 107%.

On to `O=C(NCc1ccccc1)/C(=C/c1ccccc1)NC(=O)c1ccccc1`, for which the growth was 106%.

Regarding `O=c1cc(Cl)nc2ccccn12`, the growth is 109%.

Consider `Oc1cc(O)c2c(c1)O[C@H](c1ccc(O)c(O)c1)[C@@H](O)C2`, for which the growth is 100%.

In the case of `CCOP(=O)(NC(c1ccccc1)c1ccccc1)OCC`, the growth is 117%.

As for `Cc1ccc2nc(N)nnc2c1`, the growth was 102%.

As to `Cc1ccc(S(N)(=O)=O)cc1Cl`, the growth was 104%.

With `Nc1cc2ccccc2c(O)c1O`, the growth is 16%.

`CC(C)N1CC(=O)N2CSCC2C1=O` (centres undefined): the growth was 105%.

In the case of `CCOC(=N)CC(=O)Nc1cccc(C)c1Cl`, the growth is 100%.

With `Cc1cc2c(C(C)C)c(O)c(O)c(C=Nc3ccccc3[N+](=O)[O-])c2c(O)c1-c1c(C)cc2c(C(C)C)c(O)c(O)c(C=Nc3ccccc3[N+](=O)[O-])c2c1O`, the growth is 80.2%.

`Cc1cc(C(=O)NN)c(C#N)c(=O)[nH]1`: the growth was 105%.

For `COC1OC(CO)C(OC)C(O)C1O` (centres undefined), the growth is 100%.

Consider `CCOC(=O)/C(O)=C(\C=N\C(=S)Nc1ccc(Cl)c(Cl)c1)C(=O)OCC`, for which the growth was 89.3%.

Turning to `O=C(c1ccccc1)c1ccc(-c2ccc(O)cc2)cc1`, the growth was 57%.

As for `CC(=O)C1C(=O)C(=O)N(c2cccc([N+](=O)[O-])c2)C1=O` (centres undefined), the growth is 102%.

Consider `CCOC(OCC)C(=O)c1ccccc1`, for which the growth was 104%.

Regarding `Cc1ccc(O)c(N)c1`, the growth was 106%.

On to `COC(=O)c1ccccc1C(=O)c1c(C)cc(C)cc1C`, for which the growth was 101%.

With `COc1cc(-c2ccc(NC(=O)CC(C)=O)c(OC)c2)ccc1NC(=O)CC(C)=O`, the growth is 96.7%.

Turning to `Oc1cccc(CNC2CCCCC2)c1`, the growth was 105%.

In the case of `COc1ccc(C(=O)C(=O)c2ccccc2)cc1`, the growth is 91.9%.

As for `CSc1cnc2ccccc2n1`, the growth was 104%.

`Nc1ccc2c(c1)Cc1cc(N)c(N)cc1-2`: the growth was 108%.

In the case of `CCCCN(C(=O)CC)c1ccccc1`, the growth is 108%.

Take `Nc1c(Br)cc(O)c2c1C(=O)c1ccccc1C2=O`: the growth is 47.7%.

For `CC(=O)N(C(C)=O)c1ccc(C)cc1`, the growth was 96%.

Regarding `Cc1cc(CC(=O)NCCO)n(CCO)c(=O)c1`, the growth was 109%.

As for `CCOC(=O)c1ccc(NC(C)=O)o1`, the growth was 106%.

The subject of a further assay is HT29 colon. Described as above. As to conditions: 10 µM unless noted.
Turning to `Nc1nc(Cl)cc(Cl)n1`, the growth was 86.8%.

`CCCCCCCCCCCCCCCCOc1ccccc1NC(=O)CC(C)=O`: the growth is 97.9%.

For the compound `Cc1cc(Cc2ccccc2)c(O)c(Cc2ccccc2)c1`, the growth was 104%.

Turning to `Nc1cc(N)ncn1`, the growth was 104%.

Regarding `CC(C)(C)NCCC(O)c1cc(C(F)(F)F)nc2c(C(F)(F)F)cccc12` (centres undefined), the growth was 66.5%.

Consider `C=C(OC(C)=O)c1ccccc1`, for which the growth was 98.4%.

For the compound `O=Cc1c(O)c2ccccc2[nH]c1=O`, the growth was 116%.

For `CN=S(=O)(OCCCCCOS(=O)(=NC)c1ccc(C)cc1)c1ccc(C)cc1` (centres undefined), the growth is 95.8%.

Turning to `CCOC(=O)c1c(C)[nH]c(C)c1C=O`, the growth was 107%.

`O=C(NCc1ccccc1)/C(=C/c1ccccc1)NC(=O)c1ccccc1`: the growth was 92.9%.

On to `O=c1cc(Cl)nc2ccccn12`, for which the growth is 111%.

In the case of `Oc1cc(O)c2c(c1)O[C@H](c1ccc(O)c(O)c1)[C@@H](O)C2`, the growth was 97.5%.

For `CCOP(=O)(NC(c1ccccc1)c1ccccc1)OCC`, the growth is 107%.

As to `Cc1ccc2nc(N)nnc2c1`, the growth is 112%.

As to `Cc1ccc(S(N)(=O)=O)cc1Cl`, the growth was 104%.

For the compound `Nc1cc2ccccc2c(O)c1O`, the growth is 95.8%.

With `CC(C)N1CC(=O)N2CSCC2C1=O` (centres undefined), the growth is 119%.

As to `CCOC(=N)CC(=O)Nc1cccc(C)c1Cl`, the growth is 116%.

As for `Cc1cc2c(C(C)C)c(O)c(O)c(C=Nc3ccccc3[N+](=O)[O-])c2c(O)c1-c1c(C)cc2c(C(C)C)c(O)c(O)c(C=Nc3ccccc3[N+](=O)[O-])c2c1O`, the growth was 93%.

Turning to `Cc1cc(C(=O)NN)c(C#N)c(=O)[nH]1`, the growth was 124%.

Regarding `COC1OC(CO)C(OC)C(O)C1O` (centres undefined), the growth was 110%.

For the compound `CCOC(=O)/C(O)=C(\C=N\C(=S)Nc1ccc(Cl)c(Cl)c1)C(=O)OCC`, the growth is 92.8%.

With `O=C(c1ccccc1)c1ccc(-c2ccc(O)cc2)cc1`, the growth was 120%.

In the case of `CC(=O)C1C(=O)C(=O)N(c2cccc([N+](=O)[O-])c2)C1=O` (centres undefined), the growth is 105%.

Turning to `CCOC(OCC)C(=O)c1ccccc1`, the growth was 92.7%.

`Cc1ccc(O)c(N)c1`: the growth was 112%.

As for `COC(=O)c1ccccc1C(=O)c1c(C)cc(C)cc1C`, the growth is 93.8%.

For the compound `COc1cc(-c2ccc(NC(=O)CC(C)=O)c(OC)c2)ccc1NC(=O)CC(C)=O`, the growth was 107%.

In the case of `Oc1cccc(CNC2CCCCC2)c1`, the growth is 100%.

With `COc1ccc(C(=O)C(=O)c2ccccc2)cc1`, the growth was 107%.

With `CSc1cnc2ccccc2n1`, the growth was 83.2%.

In the case of `Nc1ccc2c(c1)Cc1cc(N)c(N)cc1-2`, the growth was 95.9%.

`CCCCN(C(=O)CC)c1ccccc1`: the growth is 100%.

On to `Nc1c(Br)cc(O)c2c1C(=O)c1ccccc1C2=O`, for which the growth was 54%.

As to `CC(=O)N(C(C)=O)c1ccc(C)cc1`, the growth is 105%.

For the compound `Cc1cc(CC(=O)NCCO)n(CCO)c(=O)c1`, the growth is 98.3%.

With `CCOC(=O)c1ccc(NC(C)=O)o1`, the growth was 102%.
